PINK1 modulator – changes PINK1 expression | PINK1 immunofluorescence, high-content cytometry, 24 h | Potency, µM (titrated, usually from 76.6 µM), for the others: at the top dose activation (PINK1 increase), most hits filed as activators | hit rate 0.2% among 410,000 | AID 624263; active = well fitted activation curve with a large enough effect; inconclusive = small, poorly fitted or top-dose-only effect; cell line not stated here; note: potency is the fitted concentration of half-maximal effect; % of control where 0% means no effect; nearly all actives have a fitted effect of over 65% in size
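Stable cell line, 250 cells/well, 12 h attachment; compounds pinned at 5 concentrations, 24 h; CCCP control. Fixed with nuclear dye, primary antibodies 12 h at 10 degrees C, secondary plus cell stain; laser-scanning cytometer read.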
ATXN2 expr inh – reduces ATXN2 reporter expression in HEK-293 cells. HEK-293 ATXN2-luciferase reporter, luminescence, 24 h. Potency, µM (highest dose often 57 µM), for inactives: top-dose activity change, negative = inhibition, usual class: inhibitors. AID 1745845. hit rate 0.72% among 360,000; note: potency is the fitted concentration of half-maximal effect; % is set by controls: 0 for no effect and ±100 for the full control effect; nearly all actives have a fitted effect of over 55% in size
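ATXN2-luciferase reporter cells (luciferase flanked by upstream and downstream ATXN2 gene portions) were treated 24 h at 37 °C with compounds at up to 57 uM. SteadyGlo luminescence gave expression; GF-AFC fluorescence gave viability.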
MCF10A rerep – inducers of DNA re-replication in MCF 10A breast cells; MCF 10A DNA re-replication, Hoechst nuclear intensity, 48 h; Potency, µM (doses to about 46.1 µM), for the others: at the top dose activity, positive = re-replication, usual class: activators; hit rate 2.9% among 350,000; AID 624296; note: potency is the fitted concentration of half-maximal effect; % of control where 0% means no effect; nearly all actives have a fitted effect of over 50% in size
S2 tox – viability counter-screen for ATXN expression inhibitors; S2 cells (HEK-293 line with an ATXN2-luciferase reporter) viability, CellTiter-Fluor protease fluorescence, 24 h; Potency, µM (titrated, usually from 56.7 µM), usual class: cytotoxic; hit rate 0.49% among 400,000; AID 651635; note: potency is the fitted concentration of half-maximal effect; nearly all actives have a fitted effect of over 40% in size
SW480 rereplic – DNA re-replication induction in SW480 cells. SW480 DNA re-replication, Hoechst DNA content imaging, 48 h. Potency, µM (series often up to 46.1 µM), for inactives: at the top dose re-replication activation, actives largely listed as activators. hit rate 1.8% among 340,000. AID 624297; note: potency is the fitted concentration of half-maximal effect; % of control where 0% means no effect; nearly all actives have a fitted effect of over 55% in size
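Cells (250 per well) received 23 nL compound or DMSO by pin tool and were kept 48 hr at 37 C, 5% CO2. Nuclei were then stained with Hoechst for 40 min and scanned for DNA content.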
IL-1B inflam inh – inhibitors of inflammasome signaling (IL-1 beta secretion); THP-1 LPS/ATP IL-1B secretion, AlphaLISA, 16 h; stronger effect = lower value; activity change, % at 57.5 µM; hit rate 4.7% among 360,000; in the data active = activity change below about -50%; inconclusive = mostly about -30% to -49%; note: % is set by controls: 0 for no effect and ±100 for the full control effect
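Secreted IL-1B measured by AlphaLISA bead assay after 16 h compound exposure of THP-1 cells; compounds (final up to 57.5 uM) added 1 h before LPS (250 ng/mL) and ATP (1.25 mM) stimulation; lower signal means less secretion.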
* hit, by the source's call; i = inactive; ? = inconclusive; . = no result shown; [ ] = dose if it differs, or a comment. Most compounds without a hit are left out; they make up all but 7.1% or so of the library. Unless noted, calls come from the whole dose curve; as a rule, active = well fitted curve in the direction sought with a large enough effect; inconclusive = small, poorly fitted or top-dose-only effect, or another doubt; inactive = no such curve, though single readings can be large; an effect the other way counts as inactive or inconclusive.

SMILES | PINK1 modulator | ATXN2 expr inh | MCF10A rerep | S2 tox | SW480 rereplic | IL-1B inflam inh
CCOC(=O)C1(CCOc2ccccc2)CCN(Cc2ccc(OC)c(COC)c2)CC1 | 9% | -23% | ? | i | ? | -52*
COc1ccc(-c2cc(C)no2)cc1S(=O)(=O)N1CCN(c2cccc(C)c2)C(C)C1 (stereo unspecified) | 1% | . | ? | i | -3% | -12
COc1ccc(-c2cc(C(=O)N3CCCCCC3)c3ccccc3n2)cc1OC | 2% | . | . | i | . | ?
CCn1c(=O)cc(SCC(=O)NCc2ccc(F)cc2Cl)c2ccccc21 | 1% | 13% | . | i | . | .
CC(C)(C)OC(=O)NCCCC[C@H](NC(=O)c1[nH]cnc1C(=O)N[C@@H](Cc1ccccc1)C(=O)OC(C)(C)C)C(=O)OC(C)(C)C | 1% | -24% | 29% | ? | -1%[9.22 µM] | -56*
CCCCc1cc(=O)oc2cc(C)c3c(C(C)(C)C)coc3c12 | -1% | 16% | . | i | . | .
O=C(Nc1nc(-c2ccccc2)cs1)c1ccc(N2CCOCC2)c([N+](=O)[O-])c1 | ? | 13µM* | ? | ? | 3% | ?
Fc1ccccc1COc1ccc(Br)cc1CNCC1CCCO1 (stereo unspecified) | 13% | -37% | 19% | ? | 5% | ?
Cc1nnc(SCC(=O)N/N=C/c2cn(-c3ccccc3)nc2-c2ccccc2)n1-c1ccccc1 | -1% | -6% | ? | ? | 17% | -78*
COc1ccc(N2CCN(C(=O)c3cc(=O)c4cc(C)ccc4o3)CC2)cc1 | -1% | -25% | 11% | i | -12% | -6
O=C1C2C3C=CC(C4CC34)C2C(=O)N1/N=C/c1ccc([N+](=O)[O-])o1 (stereo unspecified) | 1% | ? | 3.3µM* | ? | 10µM* | -98*
CC1(c2ccccc2)NC(=O)N(CC(=O)Nc2cccc(/C=C/c3ccccn3)c2)C1=O (stereo unspecified) | 3% | 2% | 5% | i | ? | -53*
Cc1cccc(CN2C(=O)/C(=C\c3ccc(C(=O)NCCN4CCOCC4)cc3)Sc3ccccc32)c1 | 2% | ? | ? | i | 23µM* | -7
CC(=O)Oc1ccc2nonc2c1OC(C)=O | 0% | . | . | . | . | .
CN(C)c1ccc2cc(C(=O)N[C@@H](CCCN=C(N)CCl)C(=O)NCc3ccccc3)ccc2c1 | . | 31µM* | . | . | . | .
Fc1ccc2[nH]c3c(NCc4ccccc4)ncnc3c2c1 | ? | ? | ? | i | 0% | -86*
COc1ccccc1NC(=O)CSc1nnc(N)s1 | 2% | -11% | . | i | . | .
COc1ccc(CC(=O)Nc2ccc(-c3cn4ccccc4n3)cc2)cc1 | 5% | 5% | 25% | i | 5% | 19
O=C(O)c1ccccc1[O-].O=C(O)c1ccccc1[O-].[Zn+2] | . | . | . | i | . | .
Cc1ccsc1/C=N/NC(=O)c1cc(-c2ccncc2)nc2ccccc12 | 3% | -8% | 0.73µM* | i | 1.5µM* | -10
Cc1ccc2nc(/C(C#N)=C/c3ccc(O)c(O)c3)[nH]c2c1 | 4% | 33% | ? | i | 23µM* | 24
COc1cccc(-c2ccc3ncnc(Nc4ccccc4)c3c2)c1 | 1% | . | . | . | . | .
CCOC(=O)c1cc(C)sc1NC(=O)C(c1ccccc1)c1ccccc1 | 1% | . | 26µM* | i | 0% | -8
Cc1ccc(Nc2nc(-c3c(C)nc4ccccn34)cs2)cc1 | 5% | ? | ? | ? | ? | -87*
CCN(CC)C(=O)c1[nH]cnc1C(=O)Nc1ccc(OC)cc1 | -1% | -1% | -20% | i | 1.8µM* | -22
SMILES | PINK1 modulator | ATXN2 expr inh | MCF10A rerep | S2 tox | SW480 rereplic | IL-1B inflam inh
CS(=O)(=O)OCCCNCCCOS(C)(=O)=O | . | . | . | i | . | .
COc1ccc(-c2nc3ccccc3o2)cc1NC(=O)c1ccc(N2CCC(C)CC2)c([N+](=O)[O-])c1 | 0% | . | . | . | . | .
CCOc1cc(C(=O)Nc2ccc3oc(-c4ccc(F)cc4Cl)nc3c2)cc(OCC)c1OCC | 2% | 18% | . | i | . | .
COc1cccc(C#Cc2c(C=O)n(C)c3ccccc23)c1 | 40µM* | -17% | ? | ? | 2.3µM* | 35
Cc1nn(-c2ccccc2)c(C)c1/C=N/Nc1nc2ccccc2[nH]1 | -1% | -9% | ? | ? | ? | -88*
CC(C)(C)OC(=O)NCCCCCNC(=O)c1[nH]cnc1C(=O)N[C@@H](Cc1ccccc1)C(=O)OC(C)(C)C | 15% | ? | ? | ? | ? | -19
Cc1ccc(CCNC(=O)CCN2N=C(c3ccc(C)cc3)CCC2=O)cc1 | -1% | . | . | . | . | .
Cc1cc(O)c(C(C)C)cc1N=Cc1ccc([N+](=O)[O-])cc1 | 2% | ? | 18µM* | i | 18µM* | 0
O=C(NCc1cccs1)C1CC(c2ccccc2O)=NO1 (stereo unspecified) | 8% | 54% | 18µM* | i | 23% | 19
COc1cccc(/C=N/NC(=O)c2cnccn2)c1O | 0% | -19% | 5% | ? | 5.2µM* | 76
O=C1CCCN2N=C(SCC(=O)Nc3ccc(OC(F)(F)F)cc3)SC2=N1 | -1% | -16% | -2% | i | -9% | 45
O=C(c1ccc(N2CN(C(=O)c3ccco3)c3nc4ccccc4nc32)cc1)N1CCOCC1 | 2%[38.3 µM] | 1% | 3% | i | 16% | -59*
CCOC(=O)c1c(NC(=O)COC(=O)c2ccccc2NC)sc(C(=O)N(C)C)c1C | 10% | 32µM* | 11% | ? | 16% | -79*
O=C(COC(=O)/C=C/C(=O)N1CCN(c2ccccc2)CC1)NCc1ccc(F)cc1 | 2% | 19% | 13% | i | -3% | -15
Cc1cccc(N=C2Sc3nc4c(C)c(C)ccc4cc3CN2CCN2CCOCC2)c1 | ? | -18% | 12µM* | i | 1% | -59*
CC(=O)NC1[C@H]([C@H](O)[C@H](O)CO)OC(C(=O)O)=C[C@H]1N=C(N)N (stereo partly specified) | . | . | 4% | . | 4% | .
O=C(CN1Cc2ccccc2OC(c2ccsc2)C1)NCC1OCCc2ccccc21 (stereo unspecified) | -1% | . | . | i | . | .
COc1cccc(CNC(=O)c2c(OC)cc(=O)n3c2CCN(C(=O)C2CC24CCCCC4)CC3)c1 (stereo unspecified) | -1% | . | . | i | . | .
Cc1ccc(OCCCCNC2CCCC(C)C2C)c(C)c1 (stereo unspecified) | ? | ? | ? | ? | ? | -95*
Cc1csc(NC(=O)CCCSc2nc3ccccc3s2)n1 | 3%[38.3 µM] | 4% | 18µM* | i | -4% | 58
CCOc1cc(/C=N/Nc2nc(N3CCCC3)nc(N3CCCC3)n2)ccc1O | 0% | -13% | 6% | i | 15% | -4

Compound activity: PubChem BioAssay, National Center for Advancing Translational Sciences (NCATS)
